Experimental data from PubChem BioAssay AID1159580 (chemical genetic matrix, 2015).
In all, about 5,500 compounds went through this assay and about 2,000 (36%) were called active. Another 18% or so got no clear call; they are omitted. No stated cut-off is given here; in the data, active means normalized growth mostly below about 0.91 (no sharp cut-off); inconclusive means no clear call, values can overlap the other calls; inactive means mostly above about 0.92. Some of the results follow.

Experiment: chemical genetic growth profiling, strain panel (AID 1159580);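 further: tested at 20 µM; growth read once vehicle control cultures reached saturation at 30 °C; 1 = growth at the plate median or of vehicle wells; lower values mean less growth of the strain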
Details: S. cerevisiae deletion strains, growth OD

Measured: normalized growth

CC(C)c1cccc(C(C)C)c1O
inactive: locus YAL013W, strain DEP1, hits give low values 1.01 | locus YAL021C, strain ccr4, hits give low values 1 | locus YAL026C, strain drs2, hits give low values 0.993 | locus YAL030W, strain snc1, hits give low values 0.985 | locus YAL040C, strain CLN3, hits give low values 0.998 | locus YBL061C, strain skt5, hits give low values 0.983 | locus YBR009C, strain hhf1, hits give low values 0.966 | locus YBR023C, strain chs3, hits give low values 0.977 | locus YBR171W, strain sec66, hits give low values 0.987 | locus YBR231C, strain swc5, hits give low values 0.997 | locus YBR279W, strain paf1, hits give low values 0.992 | locus YCL011C, strain gbp2, hits give low values 0.991 | locus YCL016C, strain dcc1, hits give low values 0.976 | locus YCL061C, strain MRC1 (second series), hits give low values 0.988 | locus YCL061C, strain MRC1, hits give low values 0.991 | locus YCL069W, strain vba3, hits give low values 0.992 | locus YCR088W, strain abp1, hits give low values 0.996 | locus YDL005C, strain med2, hits give low values 0.984 | locus YDL040C, strain nat1, hits give low values 0.976 | locus YDR001C, strain nth1, hits give low values 0.994 | locus YDR069C, strain doa4, hits give low values 0.981 | locus YDR137W, strain rgp1, hits give low values 0.966 | locus YDR150W, strain NUM1, hits give low values 0.993 | locus YDR159W, strain sac3, hits give low values 0.982 | locus YDR195W, strain ref2 0.951 | locus YDR297W, strain sur2, hits give low values 0.988 | locus YDR334W, strain swr1, hits give low values 0.988 | locus YDR335W, strain msn5, hits give low values 0.993 | locus YDR363W, strain ESC2, hits give low values 0.973 | locus YDR392W, strain spt3, hits give low values 0.869 | locus YEL003W, strain gim4, hits give low values 0.99 | locus YEL037C, strain rad23, hits give low values 0.986 | locus YEL061C, strain CIN8 (second series), hits give low values 0.986 | locus YER002W, strain NOP16, hits give low values 0.986 | locus YER015W, strain faa2, hits give low values 0.983 | locus YER016W, strain bim1, hits give low values 0.979 | locus YER111C, strain swi4, hits give low values 0.973 | locus YER155C, strain BEM2 (second series), hits give low values 0.996 | locus YFR010W, strain ubp6, hits give low values 0.978 | locus YGL167C, strain pmr1, hits give low values 0.972 | locus YGL173C, strain kem1, hits give low values 0.98 | locus YGL227W, strain vid30, hits give low values 0.988 | locus YGL240W, strain doc1, hits give low values 0.983 | locus YGL253W, strain hxk2, hits give low values 0.997 | locus YGR078C, strain PAC10, hits give low values 1 | locus YHR013C, strain ard1, hits give low values 1.03 | locus YHR027C, strain rpn1, hits give low values 0.99 | locus YHR030C, strain SLT2, hits give low values 0.94 | locus YHR079C, strain IRE1, hits give low values 0.954 | locus YHR142W, strain chs7, hits give low values 1.01 | locus YJL092W, strain hpr5, hits give low values 0.992 | locus YJL095W, strain BCK1 (second series), hits give low values 0.993 | locus YJL095W, strain BCK1, hits give low values 0.992 | locus YJL115W, strain asf1, hits give low values 0.983 | locus YJL129C, strain trk1, hits give low values 0.992 | locus YJL154C, strain vps35, hits give low values 0.99 | locus YJL164C, strain tpk1, hits give low values 0.979 | locus YJL166W, strain qcr8, hits give low values 0.986 | locus YJL187C, strain SWE1, hits give low values 0.994 | locus YJR066W, strain TOR1, hits give low values 0.935 | locus YJR075W, strain HOC1, hits give low values 1 | locus YKL160W, strain elf1, hits give low values 1 | locus YKR026C, strain gcn3, hits give low values 0.953 | locus YKR091W, strain srl3, hits give low values 0.984 | locus YLL001W, strain dnm1, hits give low values 0.988 | locus YLL026W, hits give low values 0.988 | locus YLL041C, strain sdh2, hits give low values 0.996 | locus YLR027C, strain aat2, hits give low values 0.993 | locus YLR113W, strain HOG1, hits give low values 0.996 | locus YLR221C, strain rsa3, hits give low values 1.01 | locus YLR258W, strain gsy2, hits give low values 0.991 | locus YLR262C, strain YPT6 (second series), hits give low values 0.97 | locus YLR320W, strain mms22, hits give low values 0.935 | locus YLR342W, strain FKS1, hits give low values 0.986 | locus YLR357W, strain rsc2, hits give low values 0.939 | locus YLR370C, strain arc18, hits give low values 0.996 | locus YLR384C, strain iki3, hits give low values 0.971 | locus YML120C, strain ndi1, hits give low values 0.98 | locus YMR058W, strain fet3, hits give low values 0.996 | locus YMR125W, strain sto1, hits give low values 0.988 | locus YMR129W, hits give low values 1 | locus YMR205C, strain PFK2, hits give low values 0.941 | locus YMR231W, strain pep5, hits give low values 0.992 | locus YMR263W, strain SAP30, hits give low values 1 | locus YMR307W, strain GAS1, hits give low values 1 | locus YNL071W, strain lat1, hits give low values 0.996 | locus YNL153C, strain GIM3, hits give low values 1.01 | locus YNL175C, strain NOP13, hits give low values 1.03 | locus YNL183C, strain NPR1, hits give low values 0.942 | locus YNL197C, strain WHI3, hits give low values 1 | locus YNL209W, strain ssb2, hits give low values 0.992 | locus YNL224C, strain SQS1, hits give low values 1.02 | locus YNL248C, strain rpa49, hits give low values 1.01 | locus YNL322C, strain KRE1 (second series), hits give low values 0.981 | locus YNL322C, strain KRE1, hits give low values 1.01 | locus YNR049C, strain mso1, hits give low values 0.983 | locus YOR001W, strain rrp6, hits give low values 0.997 | locus YOR070C, strain gyp1, hits give low values 0.99 | locus YOR080W, strain dia2, hits give low values 0.984 | locus YOR083W, strain WHI5 (second series), hits give low values 1.02 | locus YOR083W, strain WHI5, hits give low values 1.01 | locus YOR106W, strain vam3, hits give low values 0.991 | locus YOR231W, strain MKK1, hits give low values 0.914 | locus YOR265W, strain rbl2, hits give low values 0.991 | locus YOR270C, strain vph1, hits give low values 0.993 | locus YOR290C, strain snf2, hits give low values 0.918 | locus YPL051W, strain arl3, hits give low values 1 | locus YPL055C, strain LGE1, hits give low values 0.999 | locus YPL078C, strain atp4, hits give low values 0.994 | locus YPL106C, strain sse1, hits give low values 0.951 | locus YPL240C, strain hsp82, hits give low values 1.01 | locus YPL241C, strain CIN2, hits give low values 1.01 | locus YPL256C, strain CLN2, hits give low values 0.929
